Shown are actives, neighbours in structure and some others; about 1.6% of the full set was active somewhere.
KCNQ2 pot: potentiators of rat KCNQ2 potassium channel. O88943. CHO-K1 KCNQ2, FluxOR thallium flux fluorescence; stronger effect = higher value. B-score at 10 µM. actives 0.54% (n = 310,000). AID 2239;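 active = fluorescence ratio B-score at least 3 SD of library B-scores, with initial fluorescence B-score within 3 of them, cut at about 5.3 in these data; same plate scores as AID 2156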;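 also: B-score of peak minus minimum over baseline fluorescence ratio after K+ and Tl+ stimulus; positive B-score means potentiation of KCNQ2 with more thallium influx and brighter signal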
Target sequence (O88943 whole entry, looked up): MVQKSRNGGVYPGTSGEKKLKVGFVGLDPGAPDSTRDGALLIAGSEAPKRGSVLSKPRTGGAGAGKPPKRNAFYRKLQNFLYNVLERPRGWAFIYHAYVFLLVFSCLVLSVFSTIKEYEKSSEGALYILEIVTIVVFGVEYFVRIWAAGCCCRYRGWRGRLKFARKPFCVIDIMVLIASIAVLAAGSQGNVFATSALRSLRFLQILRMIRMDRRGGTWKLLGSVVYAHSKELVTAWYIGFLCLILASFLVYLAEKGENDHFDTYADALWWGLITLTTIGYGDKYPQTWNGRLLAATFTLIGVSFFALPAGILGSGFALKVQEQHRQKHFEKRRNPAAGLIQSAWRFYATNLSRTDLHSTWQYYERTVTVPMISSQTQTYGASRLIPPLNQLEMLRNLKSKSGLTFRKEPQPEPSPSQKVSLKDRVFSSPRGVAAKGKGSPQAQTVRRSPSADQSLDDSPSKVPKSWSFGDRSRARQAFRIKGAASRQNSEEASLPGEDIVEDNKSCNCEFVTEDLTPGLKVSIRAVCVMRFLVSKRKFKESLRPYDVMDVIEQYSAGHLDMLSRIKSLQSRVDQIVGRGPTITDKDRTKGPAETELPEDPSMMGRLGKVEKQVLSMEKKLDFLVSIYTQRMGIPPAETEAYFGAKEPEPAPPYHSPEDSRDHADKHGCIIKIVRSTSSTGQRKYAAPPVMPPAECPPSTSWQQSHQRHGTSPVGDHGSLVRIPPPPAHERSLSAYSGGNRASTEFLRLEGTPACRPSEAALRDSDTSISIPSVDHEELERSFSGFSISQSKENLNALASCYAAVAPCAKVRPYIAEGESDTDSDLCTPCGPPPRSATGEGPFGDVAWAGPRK
KCNQ2 block: inhibitors of rat KCNQ2 potassium channel. O88943. CHO-K1 KCNQ2, FluxOR thallium flux, 20 min; stronger effect = lower value. B-score at 10 µM. actives 1.1% (n = 310,000). AID 2156;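 active = fluorescence ratio B-score at most minus 3 library SDs, with starting brightness B-score within 2 library SDs, cut at about -5.5 in these data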
The depositor's hits bear a star; i = inactive; / = not tested or not shown.

SMILES | KCNQ2 pot | KCNQ2 block
O=C1C2C3C=CC(C2C(=O)N1CCO)C1C(=O)N(CCO)C(=O)C31 (centres undefined) | / | i
COc1ccc(CNC(=O)CN2C(=O)CC(c3ccccc3)=Nc3ccccc32)cc1 | / | i
O=C(O)c1cc(-c2ccc(Br)s2)nc2ccccc12 | / | i
N#CC(C(=O)NC1CC1)c1nc2ccccc2nc1N1CCCC1 (centres undefined) | / | i
Cn1cccc1Cc1nnc(SCC(=O)NCc2ccco2)n1-c1ccc(F)cc1 | 0.07 | i
Cc1ccc(C)c(NC(=O)CSc2nnc(NC(=O)C3CC3)s2)c1 | 0.66 | i
COc1ccc(CCNC(=O)[C@H](C)NC(=O)N2CCn3c2nc2ccccc23)cc1OC | 0.32 | i
CN(Cc1ccccc1)CC(O)COc1ccc(CNCc2cccnc2)cc1 (centres undefined) | / | i
COc1ccc(C(C)NC(=O)C2CCCC2)cc1OC (centres undefined) | / | i
O=C(N/N=C/c1cccnc1)c1cc(Br)ccc1O | / | i
CCOC(=O)/C(=C\c1ccc(Cl)cc1)c1nc2sc(C)c(C)c2c(=O)[nH]1 | -6.93 | -6.93*
CC(C)(C)c1cc(C(=O)Nc2cccc3ccccc23)ccn1 | -5.8 | -5.8*
COc1ccccc1/C=C/CN1CCCC(CCC(=O)NCc2ccccc2F)C1 (centres undefined) | / | i
CC12CCC(=O)N1C(C(=O)N1CCN(S(=O)(=O)c3cccc(Cl)c3)CC1)CS2 (centres undefined) | 1.76 | i
Cc1cccc(Nc2nc(-c3ccc(O)cc3O)cs2)n1 | / | i
Cc1cc(NC(=O)c2ccc(F)cc2)n(C)n1 | / | i
CN(CC(=O)Nc1ccccc1Br)CC(=O)Nc1ccccc1C(F)(F)F | / | i
CCOC(=O)CSC1=C(C#N)C(c2ccco2)C(C(=O)Nc2cccc(C(F)(F)F)c2)=C(C)N1 (centres undefined) | -7.22 | -7.22*
CCN1CCN(CCCNC(=O)CCC(=O)N2CCOc3ccc(Cl)cc32)CC1 | / | i
CC(C)[C@H](NC(N)=O)C(=O)Nc1ccc(F)c(Cl)c1 | / | i
COc1ccc(CCC(=O)NCC(c2ccco2)N2CCc3ccccc32)cc1 (centres undefined) | / | i
CCc1cc(C(=O)OC)c(NC(=O)CC2NCCNC2=O)s1 (centres undefined) | 0.96 | i
CN(C)c1ccc(/C=C/c2nc3ccccc3c(=O)n2CCO)cc1 | -5.95 | -5.95*
CCC(CO)NCc1ccccc1OC(C)C (centres undefined) | 0.21 | i
Cc1[nH]c2ccc(C(=O)N3CCN(c4cccc(Cl)c4)CC3)cc2c1C | -6.19 | -6.19*
SMILES | KCNQ2 pot | KCNQ2 block
Cc1cccc(NC(=S)NCC(C)CSc2ccc(Cl)cc2)c1 (centres undefined) | 1.99 | i
O=C(Nc1ccccc1N1CCCC1)c1cc(Cl)ccc1Cl | -5.74 | -5.74*
O=C(CSc1nnc(Cc2cccs2)n1C1CCCCC1)N1CCCc2ccccc21 | -6.45 | -6.45*
CCOc1ccc(-c2cc(N)n(S(=O)(=O)c3ccc(OC)cc3)n2)cc1 | 2.02 | i
O=C(c1cc2cc(Br)ccc2o1)N1CCN(c2ccccc2)CC1 | 0.9 | i
C[C@H](NC(=O)[C@@H]1Cc2ccccc2CN1C(=O)OC(C)(C)C)C(=O)NCc1ccco1 | / | i
CC(=O)N1CCN(c2ccccc2NC(=O)COc2cc(C)ccc2C(C)C)CC1 | -7.76 | -7.76*
Cc1ccc([N+](=O)[O-])cc1NC(=O)CN(C1CCCCC1)S(=O)(=O)c1ccc(Cl)cc1 | -7.87 | -7.87*
CN(CC(=O)Nc1ccc(F)cc1)C(=O)COC(=O)CNC(=O)c1sc2ccccc2c1Cl | 0.02 | i
CCn1cc(CCC(=O)NCCc2ccccc2)c2ccccc21 | / | i
COc1ccccc1CN(C)C(=O)c1cnc(C)cn1 | 0.37 | i
Cc1cc(OCC(=O)N2CCN(c3ccccn3)CC2)cc(C)c1Br | -5.98 | -5.98*
Cc1cc(NC(=O)c2cccc(C)c2[N+](=O)[O-])no1 | 0.13 | i
Cc1ccc(-n2ncc(C(=O)Nc3cc(Cl)ccc3Cl)c2C2CCNCC2)cc1 | / | i
O=C(NC1CCCCC1)c1cc(S(=O)(=O)N2CCCC2)ccc1Cl | / | i
COc1ccccc1CNc1cc(CSc2ccc(Cl)cc2)nc(C)n1 | -6.11 | -6.11*
Fc1cccc2sc(Nc3nc4cc5c(cc4s3)OCO5)nc12 | 6.87* | i
OC(CNCC1COc2ccccc2O1)COc1ccccc1F (centres undefined) | / | i
CCNC(=O)N(C)c1nncnc1C(=O)NC | 1.52 | i
O=c1[nH]c2ccccc2[n+]([O-])c1-c1ccccc1 | / | i
CN1CCOc2ccc(S(=O)(=O)NCCc3ccc(Cl)cc3)cc21 | -6.72 | -6.72*
c1ccc(Nc2nc(NCc3ccco3)c3ccccc3n2)cc1 | / | i
O=C(Nc1cccnc1)c1cc(-c2ccccc2)on1 | 1.39 | i
CCCCN(C(=O)c1ccc2c(c1)OCO2)c1ccccc1 | / | i
O=S(=O)(NCc1ccc(Cl)cc1)c1cccc2cccnc12 | 0.01 | i
SMILES | KCNQ2 pot | KCNQ2 block
COc1ccc2c(c1)C(C)CC(C)(C)N2C(=O)CSc1nc2ccccc2s1 (centres undefined) | -7.46 | -7.46*
CCc1ccc(/C=C2/C(=O)N(C)C(=S)N2CC(=O)OC)s1 | -5.95 | -5.95*
C[C@@H](C(=O)Nc1ccc2ccccc2c1)[C@H]1C[C@]1(C)[C@H](NC(=O)OCc1ccccc1)c1ccccc1 | -5.89 | -5.89*
Cc1ccc(NC(=O)N(Cc2ccco2)Cc2cc3cc(C)cc(C)c3nc2Cl)cc1 | -6.78 | -6.78*
Cc1ccc(NC(=S)NNc2ncc(C(F)(F)F)cc2Cl)cc1 | 1.86 | i
Cc1ccc(CN(Cc2ccccn2)C(=O)Nc2ccc(C)c(C)c2)cc1 | -6.85 | -6.85*
COc1ccccc1COCC(O)CNCCc1ccc(C(F)(F)F)cc1 (centres undefined) | / | i
CC/C(=N\NC(=O)CNC(=O)/C=C/c1ccc(OC)cc1)c1ccccc1 | 0.55 | i
CCCc1c(-c2ccc(O)cc2)nn(-c2ccc(O)cc2)c1-c1ccc(O)cc1 | -6.58 | -6.58*
CN(C[C@H](Cc1ccccc1)N(C[C@@H](CC1CCCCC1)N(CCc1ccccc1)N=O)N=O)N=O | / | i
Cc1ccc(Cn2c(O)c(N=O)c3ccccc32)cc1 | -6.71 | -6.71*
O=C(c1cc(-c2cccnc2)nc2ccccc12)N1CCCc2ccccc21 | / | i
COc1ccc(/C=N/NC(=O)c2ccccc2OCc2ccccc2)c(OC)c1 | -6.82 | -6.82*
COc1ccc([N+](=O)[O-])cc1/C=N/NC(=O)CNC(=O)C(c1ccccc1)c1ccccc1 | -6.06 | -6.06*
CC1Cc2cc(/C(O)=C3/C(=O)C(=O)N(CCCn4ccnc4)C3c3cccc([N+](=O)[O-])c3)ccc2O1 (centres undefined) | 0.02 | i
CC(C)OC(=O)/C(=C/c1ccc2c(c1)c1ccccc1n2C)NC(=O)c1ccccc1 | / | i
O=C(NCCCc1nc2ccccc2[nH]1)c1ccc(F)cc1 | 7.3* | i
Cc1cccc(NC(=O)COc2ccc(-c3nn(C)c(=O)c4ccccc34)cc2)c1 | 1.26 | i
CN(C)/C=N/S(=O)(=O)c1ccc(Cl)c(Cl)c1 | / | i
c1ccc(-c2oc3ncnc(NCCCn4ccnc4)c3c2-c2ccccc2)cc1 | / | i

Screening data deposited in PubChem BioAssay by Johns Hopkins Ion Channel Center.
